The nature of assay [1]: qHTS assay to identify small molecule agonists of the NFkB signaling pathway (AID 1159509; active = well fitted curve in the direction sought with a large enough effect in the signal ratio in the repeat runs, not every such curve was filed as active; the % refers to the signal ratio; note: series mostly up to about 61 µM). A digest of the protocol:
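Beta-lactamase reporter assay run in quantitative high-throughput format on an NF-kB-responsive ME-180 line, with 5 hr compound treatment and a FRET-based blue/green fluorescence readout.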
(In general: qHTS replaces the single test concentration by a dilution series.)

Assay [2] in a line: qHTS assay to identify small molecule antagonists of the retinoid-related orphan receptor gamma (ROR-gamma) signaling pathway - cell viability counter screen (AID 1159520; active = well fitted curve in the direction sought with a large enough effect in the repeat runs; an effect the other way counts as inactive or inconclusive; note: nearly all actives have a fitted effect of over 50% in size; note: potency is the fitted concentration of half-maximal effect). In outline:
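Tet-on ROR gamma CHO cells (1,000/well) were plated 4 hr, given compounds in DMSO for 2 hr at 37 C, then induced with 1 uM final doxycycline for 16 hr. Viability was read as ATP by CellTiter-Glo luminescence after 30 min.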

Assay [3] addresses Nuclear receptor ROR-gamma (Homo sapiens) (UniProt P51449). Briefly: qHTS assay to identify small molecule antagonists of the retinoid-related orphan receptor gamma (ROR-gamma) signaling pathway (AID 1159521; active = well fitted curve in the direction sought with a large enough effect in the repeat runs; an effect the other way counts as inactive or inconclusive; note: nearly all actives have a fitted effect of over 50% in size; note: potency is the fitted concentration of half-maximal effect). A digest of the protocol:
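CHO Tet-on RORγ, RORE-luc reporter. Cpd 2 h pre-incubation, then dox hyclate 1 uM final, 16 h, 37 C/5% CO2. ONE-Glo luminescence; decrease = antagonist.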

The nature of assay [4]: qHTS assay to identify small molecule agonists of the RXR signaling pathway - cell viability counter screen (AID 1159529; active = well fitted curve in the direction sought with a large enough effect in the repeat runs; an effect the other way counts as inactive or inconclusive; note: nearly all actives have a fitted effect of over 50% in size; note: potency is the fitted concentration of half-maximal effect). In outline: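 HEK 293T RXRa-bla cells, 2% CS-FBS; 5 h settle; cpd 16 h 37 C, 5% CO2; CellTiter-Glo 30 min RT, luminescence. Tetraoctyl ammonium bromide as positive control.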
The nature of assay [5]: qHTS assay to identify small molecule agonists of the NFkB signaling pathway - cell viability counter screen (AID 1159515). Note: series mostly up to about 61 µM; nearly all actives have a fitted effect of over 55% in size. A digest of the protocol:
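Plate 2,000 NFkB-bla ME-180 cells/well; incubate overnight. Add compounds, 5 hr at 37 C. Add FRET substrate, 1.5 hr RT. Add CellTiter-Glo, 30 min RT; read luminescence.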

Assay [6] can be described thus: qHTS assay to identify small molecule agonists of the endoplasmic reticulum stress response signaling pathway (AID 1159516; active = well fitted activation curve with a large enough effect in the signal ratio in the repeat runs, not every such curve was filed as active; the % refers to the signal ratio). A digest of the protocol:
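Beta-lactamase expression from the ER stress response element in HeLa reporter cells is quantified with the LiveBLAzer B/G FRET substrate, read at 405 nm excitation after 2 hr at room temperature, following 5 hr compound treatment at 37 C.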

Assay [7] can be described thus: qHTS assay to identify small molecule agonists of the endoplasmic reticulum stress response signaling pathway - cell viability counter screen (AID 1159517). Note: series mostly up to about 61 µM; nearly all actives have a fitted effect of over 50% in size. In outline:
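Cytotoxicity of test compounds toward ESRE-bla HeLa cells was assessed after 5 hr exposure. The luminescent CellTiter-Glo signal was measured 30 min after reagent addition.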

Assay [8] can be described thus: qHTS assay to identify small molecule agonists of the AP-1 signaling pathway - cell viability counter screen (AID 1159525). Note: nearly all actives have a fitted effect of over 55% in size. A digest of the protocol: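 Each titration point was normalised to DMSO and tetra n-octyl ammonium bromide controls. The read was Cell Titer Glo luminescence after 30 min at RT, following 5 h compound exposure of ME-180 AP-1-bla cells at 37 °C.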

Assay [9] in a line: qHTS assay to identify small molecule agonists of the AP-1 signaling pathway (AID 1159526).
In assay [10] the target is Retinoic acid receptor RXR-alpha (Homo sapiens) (UniProt P19793). Briefly: qHTS assay to identify small molecule agonists of the RXR signaling pathway (AID 1159527). Note: nearly all actives have a fitted effect of over 35% in size. Note: potency is the fitted concentration of half-maximal effect. In outline: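 Read-out: beta-lactamase FRET ratio (405 nm excitation, 460 and 530 nm emission) after 2 hr substrate loading at room temperature. Cells were RXR-alpha-UAS-bla HEK 293T treated with compounds for 16 hr in 2% charcoal-stripped FBS medium.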

Values joined by “and” are separate entries in the source; they are usually repeats but may differ in a detail not shown here. Equal values may be shown once. Inconclusive results are not listed. The source holds several records for some structures; these can differ, active in one and inactive in another. Active and inactive are the calls of the source. Unless noted, calls come from the whole dose curve.

Sequence of Retinoic acid receptor RXR-alpha (Homo sapiens) (P19793 whole entry, looked up): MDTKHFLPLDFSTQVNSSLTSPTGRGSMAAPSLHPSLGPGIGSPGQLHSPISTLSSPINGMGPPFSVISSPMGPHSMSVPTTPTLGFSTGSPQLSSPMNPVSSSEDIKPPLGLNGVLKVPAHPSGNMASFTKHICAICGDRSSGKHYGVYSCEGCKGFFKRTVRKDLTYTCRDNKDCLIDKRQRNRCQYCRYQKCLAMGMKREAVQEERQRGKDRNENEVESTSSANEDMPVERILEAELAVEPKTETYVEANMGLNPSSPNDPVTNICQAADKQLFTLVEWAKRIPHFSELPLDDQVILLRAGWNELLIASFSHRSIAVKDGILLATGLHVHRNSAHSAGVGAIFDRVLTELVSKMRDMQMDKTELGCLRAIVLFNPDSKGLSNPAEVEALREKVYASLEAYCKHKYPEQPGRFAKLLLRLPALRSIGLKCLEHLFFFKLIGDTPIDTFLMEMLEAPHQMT

For `CCN(Cc1c(F)cccc1Cl)c1c([N+](=O)[O-])cc(C(F)(F)F)cc1[N+](=O)[O-]`, the outcome in assay [1] was inactive. Also, the Potency entry in [2] and in assay [3] was “inactive” throughout. In addition, the Potency in assay [4] was 9.77 µM (active).

Consider `F[B-](F)(F)F`, for which the Potency entry in [5], in assay [6], in assay [7], in [2], in assay [8] and in assay [9] was “inactive” throughout. Besides, the Potency result in assay [10] and in assay [4] was “inactive” in each case. The Potency result in assay [3] was “inactive and 49.2 µM (active)”.

Take `CN[C@H]1CC[C@@H](c2ccc(Cl)c(Cl)c2)c2ccccc21`: the molecule was called inactive in assay [1]. Moreover, the Potency result in assay [2], in assay [3] and in assay [8] was “inactive” throughout.

In the case of `CCCCOC(=O)c1ccc(O)cc1`, the Potency entry in [5], in assay [6], in [7], in assay [2], in assay [3] and in [8] was “inactive” each time. In addition, the Potency result in assay [9], in [10] and in assay [4] was “inactive” each time.

With `C=C(C)C(=O)OCC(C)O` (stereo not given), the Potency entry in assay [5], in assay [6], in assay [7], in assay [2], in assay [3] and in assay [8] was “inactive” throughout. The Potency entry in [9], in assay [10] and in assay [4] was “inactive” in each case.

As to `CN1CCc2cccc3c2[C@H]1Cc1ccc(O)c(O)c1-3`, the Potency result in assay [5], in assay [6], in assay [7], in [8], in [9] and in [10] was “inactive” in each case. Also, the Potency in assay [2] was 69.3 µM (active); in assay [3] it was 27.6 µM (active) and 20.4 µM (active) and inactive; in assay [4] it was 18.3 µM (active).

In the case of `CCCCCCCC(=O)OCC(COC(=O)CCCCCCC)OC(=O)CCCCCCC`, the Potency entry in [5], in assay [6], in assay [7], in assay [2], in [3] and in [8] was “inactive” throughout. In addition, the Potency result in [9], in assay [10] and in [4] was “inactive” throughout.

With `CCCCC(CC)C(=O)O` (stereo not given), the Potency result in assay [5], in assay [6], in assay [7], in assay [2], in assay [3] and in [8] was “inactive” each time. Further, the Potency entry in [9], in [10] and in assay [4] was “inactive” in each case.

`C=CCc1ccc(O)c(OC)c1`: the Potency entry in assay [5], in assay [6], in [7], in assay [2], in assay [3] and in assay [8] was “inactive” in each case. The Potency result in [9], in assay [10] and in assay [4] was “inactive” in each case.

Turning to `CC(=O)C(=O)O`, the Potency result in assay [5], in assay [6], in [7], in [2], in assay [3] and in assay [8] was “inactive” each time. In addition, the Potency entry in assay [9], in assay [10] and in assay [4] was “inactive” throughout.

For the molecule `NC(=O)c1cccnc1`, the Potency result in [5], in [6], in assay [7], in assay [2], in assay [3] and in assay [8] was “inactive” throughout. The Potency result in assay [9], in [10] and in [4] was “inactive” each time.

With `O=c1[nH]cnc2c1ncn2[C@H]1CC[C@@H](CO)O1`, the Potency entry in [5], in assay [6], in assay [7], in assay [2], in assay [3] and in assay [8] was “inactive” in each case. Further, the Potency entry in assay [9], in [10] and in [4] was “inactive” in each case.

Regarding `O=C1O[C@H]([C@@H](O)CO)C(O)=C1O`, the Potency entry in assay [5], in assay [6], in [7], in assay [2], in assay [3] and in [8] was “inactive” in each case. Also, the Potency result in assay [9] and in assay [4] was “inactive” throughout. In addition, in assay [10], the Potency entry is “inactive and 12.3 µM (active)”.

As to `C[C@](N)(Cc1ccc(O)c(O)c1)C(=O)O`, the Potency result in assay [5], in assay [6], in assay [7], in assay [2], in [3] and in assay [8] was “inactive” throughout. In addition, the Potency entry in assay [9], in [10] and in assay [4] was “inactive” in each case.

In the case of `CCCCNC(=O)NS(=O)(=O)c1ccc(C)cc1`, the Potency result in assay [5], in assay [6], in assay [7], in [2], in [3] and in assay [8] was “inactive” throughout. In addition, the Potency result in [9], in [10] and in assay [4] was “inactive” throughout.

For `CN(C)C(=O)Nc1ccc(Cl)c(Cl)c1`, the Potency result in assay [5], in [6], in [7], in assay [2], in assay [3] and in [8] was “inactive” each time. Besides, the Potency entry in [9] and in [4] was “inactive” throughout. Besides, in [10], the Potency entry was “inactive and 19.5 µM (active)”.

Turning to `Oc1ccccc1`, the Potency result in [5], in assay [6], in assay [7], in assay [2], in assay [3] and in assay [8] was “inactive” each time. Further, the Potency result in assay [9] and in [4] was “inactive” each time. Further, the Potency result in assay [10] is “inactive and 11 µM (active)”.

Take `Cc1cn([C@H]2C=C[C@@H](CO)O2)c(=O)[nH]c1=O`: the Potency entry in assay [5], in assay [6], in assay [7], in [2], in assay [3] and in assay [8] was “inactive” throughout. Besides, the Potency entry in [9] and in assay [4] was “inactive” in each case. For the same molecule, in assay [10], the Potency result was “inactive and 17.4 µM (active)”.

For the molecule `Cc1ncc([N+](=O)[O-])n1CCO`, the Potency result in [5], in assay [6], in assay [7], in assay [2], in assay [3] and in [8] was “inactive” each time. Further, the Potency entry in assay [9], in assay [10] and in [4] was “inactive” each time.

For `CC1(C)O[C@@H]2C[C@H]3[C@@H]4CCC5=CC(=O)C=C[C@]5(C)[C@@]4(F)[C@@H](O)C[C@]3(C)[C@]2(C(=O)CO)O1`, the Potency result in [5], in [6], in [7], in [2], in [3] and in assay [8] was “inactive” throughout. Also, the Potency result in [9], in [10] and in [4] was “inactive” in each case.

(Values after PubChem BioAssay (Tox21).)
